Source: PubChem BioAssay AID686979 (National Center for Advancing Translational Sciences (NCATS), 2013)
The campaign covered roughly 420,000 compounds. About 50,000 (12%) were called active. Not shown: some 26% with an inconclusive outcome. For the sample, actives were picked, then their nearest neighbours and some compounds at random. Values without a mark were called inactive. Calls come from the whole dose curve; as a rule, active = well fitted inhibition curve with a large enough effect; inconclusive = small, poorly fitted or top-dose-only effect; inactive = flat fitted curve, though single readings scatter.

Experiment: qHTS for Inhibitors of human tyrosyl-DNA phosphodiesterase 1 (TDP1): qHTS in cells in presence of CPT; note: nearly all actives have a fitted effect of over 55% in size
Conditions: chicken DT40 Tdp1-/-;hTDP1 cells + 20 nM CPT, ATP luminescence, 48 h; series mostly up to 46.2 µM; activity change, negative = growth inhibition: at the top concentration
In short: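 Chicken DT40 Tdp1-/- cells complemented with human TDP1, 400 cells/well, exposed to compounds plus 20 nM camptothecin for at least 48 h at 37 C; viability read as ATP content by CellTiter-Glo luminescence.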
% is set by controls: 0 for no effect and ±100 for the full control effect; potency is the fitted concentration of half-maximal effect.

| SMILES | activity change, negative = growth inhibition | Potency |
| --- | --- | --- |
| Cc1ccc(C)c(S(=O)(=O)N2CCN(CC(=O)Nc3ccc([N+](=O)[O-])cc3)CC2)c1 |  | 14.6 µM (active) |
| CCOc1ccc(NC(=O)CN(C)CC(=O)NC(C)c2ccccc2)cc1OCC (configuration not stated) | -9.01% |  |
| COc1cc2c(cc1OC)C(COc1ccc(F)cc1)N(C(=O)c1ccccc1F)CC2 (configuration not stated) |  | 18.4 µM (active) |
| CC(=O)Nc1ccc(S(=O)(=O)NNC(=O)CCc2ccccc2)cc1 | 4.6% |  |
| Cc1sc2nc(-c3ccccc3F)oc(=O)c2c1C | 3.71% |  |
| COCCCNC(=O)CCc1nc2cccnc2n1Cc1ccc(OC)cc1 | -3.73% |  |
| NNC(=O)c1oc2nc(-c3ccccc3)cc(-c3ccco3)c2c1N | -7.63% |  |
| O=C(Nc1ccncc1)c1ccc([N+](=O)[O-])cc1Cl | -26.5% |  |
| O=C(COC(=O)c1ncc(Cl)c(Cl)c1Cl)NCc1ccccc1 | -15.5% |  |
| OCCNc1ncnc2oc(-c3ccco3)c(-c3ccco3)c12 |  | 12.6 µM (active) |
| CCCNC(=O)c1ccc(N2CCC3(CC2)CC(c2ccc(Cl)cc2)=NO3)c([N+](=O)[O-])c1 |  | 23.1 µM (active) |
| O=C(CCCCn1c(=O)[nH]c2ccccc2c1=O)NCc1ccc2c(c1)OCO2 | -19.6% |  |
| CCCCSc1ncnc2c1sc1nc(N3CCOCC3)c3c(c12)CCCC3 | -0.216% |  |
| CN1CCN(S(=O)(=O)c2ccc(Nc3ccc(F)cc3)nc2)CC1 | -5.23% |  |
| O=C(C1CCN(CC2CCCCC2)CC1)N1CCCC1 | -1.64% |  |
| CCC(=O)/C(=C(/O)c1ccccc1)c1nc2ccccc2[nH]1 |  | inactive |
| CCOc1ccc(S(=O)(=O)NCc2ccc3c(c2)OCO3)cc1C | -0.545% |  |
| COc1ccc(C(=O)Oc2ccc(-c3nnco3)cc2)cc1S(=O)(=O)N1CCOCC1 | -12.2% |  |
| O=C(Nc1c2c(nn1-c1ccccc1)CS(=O)(=O)C2)C1CCCC1 | -6.01% |  |
| CCCCOc1ccc(C(=O)NCC(=O)OCC(=O)c2c(N)n(C)c(=O)n(C)c2=O)cc1 | 14.1% |  |
| CN1c2ccc([N+](=O)[O-])cc2C(C)(C)C12C=Cc1cc(C(=O)O)ccc1O2 (configuration not stated) | 1.71% |  |
| COCCNc1nc(-c2ccccc2)nc2c1oc1ccccc12 | 3.02% |  |
| O=C(CCc1ccccc1Cl)Nc1ccc(S(=O)(=O)Nc2nccs2)cc1 | 5.1% |  |
| CC1(C)O[C@@H]2CC3C4C[C@H](F)C5=CC(=O)C=CC5(C)C4C(O)CC3(C)[C@]2(C(=O)CO)O1 (some centres not stated) | -14.3% |  |
| O=C(CC(c1cccs1)N1Cc2ccccc2C1=O)Nc1ccc(F)cc1F (configuration not stated) |  | 20.6 µM (active) |
| CCc1c(C)c2ccc(OC3CCCCC3=O)cc2oc1=O (configuration not stated) | -10.3% |  |

| SMILES | activity change, negative = growth inhibition | Potency |
| --- | --- | --- |
| Cc1ccc(S(=O)(=O)N(CC(=O)Nc2ccc(Cl)cc2Cl)c2ccccc2C)cc1 |  | 18.4 µM (active) |
| Cc1ccccc1N1CCN(CCCN2C(=O)C3CCCCN3C2=O)CC1 (configuration not stated) | -24.5% |  |
| S=c1[nH]nc(NCCc2ccccc2)s1 | -3.43% |  |
| COc1ccccc1-c1cc(C(=O)N2CCCCC2)no1 | -28.7% |  |
| COc1ccc(NC(=O)CCCc2nnc3n(CCC(C)C)c(=O)c4sccc4n23)c(OC)c1 | -17.2% |  |
| Cc1cccc(NC(=O)Cn2c(=O)n(CCC(C)C)c(=O)c3cccnc32)c1 | -24.7% |  |
| CCOC(=O)C1CCN(S(=O)(=O)c2c(C)noc2C)CC1 | -0.368% |  |
| COc1ccc(NC(=O)C(Br)C(C)C)cc1 (configuration not stated) | 1.83% |  |
| Cc1oc(C)c2c(=O)cc(-c3ccc4c(c3)OCO4)cc(OC(=O)c3ccc(Cl)cc3)c12 |  | 20.6 µM (active) |
| COc1ccccc1NC(=O)c1cc(N2C(=O)C3C4CCC(C4)C3C2=O)ccc1Cl (configuration not stated) | 3.9% |  |
| COc1cccc(OC)c1C(=O)N1CCN(Cc2ccccc2F)CC1 | -3.78% |  |
| COc1ccc(CCNC(=O)c2ccc3c(c2)sc2nc(-c4ccc(C)cc4)cn23)cc1OC |  | 6.51 µM (active) |
| CC1CCN(C(NC(=O)c2ccco2)C(=O)c2ccccc2)CC1 (configuration not stated) | -18.3% |  |
| CCCOc1ccc(F)cc1-c1cc(C(=O)NCc2ccc(F)cc2)[nH]n1 |  | 14.6 µM (active) |
| O=C(OCc1nnc(-c2ccccc2)o1)c1ccc2c(c1)C(=O)N(CCc1ccccc1)C2=O | -12.9% |  |
| COc1ccc(Nc2nc(=O)[nH]nc2C)cc1 | -17.5% |  |
| COC(=O)COc1ccc2c(=O)c(Oc3ccccc3Br)coc2c1 | 9.84% |  |
| Cn1ncc([N+](=O)[O-])c1C(=O)Nc1cc(Cl)ccc1Cl | 13.4% |  |
| Cc1ccccc1N1CC(C(=O)Nc2ccc(S(=O)(=O)N3CCCC3)cc2)CC1=O (configuration not stated) | -23.3% |  |
| COc1ccc(-n2cnnc2SCC(=O)Nc2cccc(S(N)(=O)=O)c2)cc1 | -3.28% |  |
| COc1ccc(C(=O)c2oc3ccccc3c2NC(=O)COc2cccc(C)c2)cc1 | -10.2% |  |
| C/C(=N\Nc1ccccc1)c1cccs1 | -0.909% |  |
| COc1cccc(CN2CCC(C(=O)NC(c3ccc4c(c3)OCO4)c3ccccn3)CC2)c1 (configuration not stated) | 1.86% |  |
| COc1cc2[nH]c(O)c(C=O)c2cc1OC | -10.3% |  |
| O=C(NCc1cccnc1)c1ccc2nc([C@@H]3O[C@H](CO)[C@H](O)[C@H](O)[C@H]3O)[nH]c2c1 | 17.8% |  |
| Cc1nn(Cc2ccccc2)c(C)c1CNC(=O)c1ccc(F)c(S(=O)(=O)N2CCOCC2)c1 | -13.2% |  |

| SMILES | activity change, negative = growth inhibition | Potency |
| --- | --- | --- |
| CC(O)c1ccc(OCCN(C)c2ccccn2)cc1 (configuration not stated) | 4.7% |  |
| CCN(CC)S(=O)(=O)c1ccc(N2CCCC2)c(NC(=O)c2ccc([N+](=O)[O-])o2)c1 |  | 23.1 µM (active) |
| COc1cc2c(cc1OC)CC(=O)N(CCCN(C)C[C@H]1Cc3cc(OC)c(OC)cc31)CC2 | 1.31% |  |
| CN(C(=O)CC1C(=O)NCCN1Cc1ccc(F)cc1Cl)C1CCCCC1 (configuration not stated) | -15.5% |  |
| Cc1c(NC(=O)C(C)OC(=O)c2c3c(nc4ccccc24)CCC(C)C3)c(=O)n(-c2ccccc2)n1C (configuration not stated) |  | 13 µM (active) |
| COCCN1CCn2c(nc3cc(NS(C)(=O)=O)ccc32)C1 | -0.0281% |  |
| COc1cccc(-c2nnc(NC(=O)c3ccc(S(=O)(=O)N(CC(C)C)CC(C)C)cc3)o2)c1 |  | 3.66 µM (active) |
| COc1cccc(NC(=O)Cn2c3ccc(F)cc3c3nc4n(c(=O)c32)CCS4)c1 | -6.67% |  |
| Cn1c(=O)[nH]c(=O)c2c1nc(NCCc1ccccc1)n2Cc1ccc(F)cc1 |  | 23.1 µM (active) |
| CCn1c(CNC(=O)c2ccc(OC)c(OC)c2)nnc1SCC(=O)Nc1ccccc1 | 12.4% |  |
| CC(=O)c1cccc(NC(=O)c2cc(C)nn2-c2ccccc2)c1 | 2.05% |  |
| CC(C)(C)C(=O)NC(NC(=S)Nc1ccc(S(N)(=O)=O)cc1)C(Cl)(Cl)Cl (configuration not stated) | -7.12% |  |
| CNC(=O)NC(=O)C(C)N1CCN(C/C=C/c2ccccc2)CC1 (configuration not stated) | 13.1% |  |
| CCCCS(=O)(=O)c1oc(-c2cccs2)nc1S(=O)(=O)c1ccccc1 |  | 0.82 µM (active) |
| CCOC(=O)c1cc2c(=O)n3ccccc3nc2n(CCCOC)c1=NC(=O)C(C)Oc1ccccc1 (configuration not stated) | -8.14% |  |
| CN(C)S(=O)(=O)c1cccc(NC(=O)COC(=O)C2(c3ccccc3F)CCCC2)c1 |  | 18.4 µM (active) |
| COc1cc(F)ccc1-c1cc(C(=O)NCC2CCCCC2)[nH]n1 | -24.6% |  |
| COc1ccccc1N(CC(=O)Nc1ccccc1C(=O)N1CCCC1)S(C)(=O)=O | 8.7% |  |
| NN=C(NN=Cc1ccccc1)c1ccccc1 |  | 8.2 µM (active) |
| CC1CC(C)CN(C(=O)CCNC(=O)Cn2cnc3ccccc3c2=O)C1 (configuration not stated) | 26.5% |  |
| Cc1ccc(C(=O)NCC(=O)O)cc1S(=O)(=O)N1CCCCC1 | 12.1% |  |
| Cc1nc(N2CCN(c3ccccn3)CC2)c2c(C)c(C(=O)Nc3ccc(F)c(Cl)c3)sc2n1 |  | 16.4 µM (active) |
| CN(Cc1ccccc1)C(=O)COC(=O)/C=C/c1ccc2c(c1)OCO2 | 4.78% |  |
| Cn1c(=O)[nH]c2c(c(C(=O)O)nn2C)c1=O | 25.9% |  |
| Cc1csc(NCC(=O)c2c[nH]c3ccccc23)n1 | 12.2% |  |
| CCN(Cc1ccccc1)S(=O)(=O)c1cc(C(=O)O)ccc1OC | 2.08% |  |

| SMILES | activity change, negative = growth inhibition | Potency |
| --- | --- | --- |
| COc1ccc(OC)c(NC(=O)Cc2cccs2)c1 | -28.1% |  |
| COc1cccc(NC(=O)CN(C)C(=O)CSC(=S)N2CCCC2)c1 | 2.73% |  |
| O=c1c(-c2ccccc2Cl)c[nH]n1-c1ccccc1 | -13.2% |  |
| FC(F)(F)c1ccccc1-c1nc(-n2ccnc2)c2ccccc2n1 | 5.11% |  |
| Cc1ccc(C(=O)O)cc1N1C(=O)CCCC1=O | 9.25% |  |
| COc1ccc(Cn2nnc3c(=O)[nH]c(C4CCN(C(=O)c5ccccc5Cl)CC4)nc32)cc1 | -23.2% |  |
| Cc1ccc(-c2c(N)nc3ncccn23)cc1 | 6.29% |  |
| COc1cccc(-n2nc(C(=O)N3CCN(Cc4ccccc4)CC3)c3ccccc3c2=O)c1 |  | 20.6 µM (active) |
| CN(C)/C=C(\C#N)C(=O)c1cccnc1Oc1ccc(F)cc1F | -19.9% |  |
| Cc1ccccc1Nc1c([N+](=O)[O-])ccc2nonc12 | 5.39% |  |
| CC1(C)C(C=C(Cl)Cl)C1C(=O)NC(O)C(=O)c1ccccc1 (configuration not stated) | 2.14% |  |
| CCOC(=O)[C@@H]1[C@H]2COc3cc(OC)ccc3[C@@H]2N2C(=O)N(c3cccc(C)c3)C(=O)[C@@]12C | -19.9% |  |
| Cc1ccc(-c2ccc(CN3C(C(C)C)C(=O)N(Cc4cn(CCC5OCCO5)nn4)CCS3(=O)=O)cc2)cc1 (configuration not stated) |  | 16.4 µM (active) |
| ONC(=Nc1ccc(Cl)cc1)c1ccccc1Cl | -27.7% |  |
| CCOC(=O)c1ccc(NC(=O)CNC(=O)c2ccco2)cc1 | -0.879% |  |
| COCCN(C(=O)CCC(=O)Nc1nccs1)C(C(=O)NCCC(C)C)c1ccc(F)cc1 (configuration not stated) | 8.82% |  |
| CCn1cc(C(=O)N2CCN(c3cc(Cl)ccc3C)CC2)c(=O)c2cc(S(=O)(=O)N3CCCC3)ccc21 |  | 23.1 µM (active) |
| CC(C)(C)n1nc2c(c1NC(=O)c1cc3ccccc3o1)CSC2 | -29.8% |  |
| CCCN1C(=O)C(O)(CC(=O)c2ccc(CC)cc2)c2cc(Br)ccc21 (configuration not stated) |  | 7.31 µM (active) |
| COc1ccc(F)cc1C(=O)C1CCCN(C(=O)CCc2ccccn2)C1 (configuration not stated) |  | 16.4 µM (active) |
| Cn1c(CC2Sc3ccccc3NC2=O)nnc1SCC(=O)c1ccc(Cl)cc1 (configuration not stated) | -7.86% |  |
| CC(=O)c1nn(-c2ccccc2)c(=Nc2ccccc2)cc1C | -5.14% |  |
| Nc1nonc1-n1nnc(C(=O)N/N=C\c2ccncc2)c1CN1CCCCC1 | 2.3% |  |
| COc1cc(OC)c(/C=C/c2ccnc3ccccc23)c(OC)c1 |  | 10 µM (active) |
